Data as given in PubChem BioAssay AID1347074 (Center for Chemical Genomics, University of Michigan, 2019).
Screen size: about 47,000 compounds; about 2,800 (6%) were called active. The full list was thinned out, with actives kept by preference. A number with no mark means an inactive call. Rule as the data show it: active = z-score above about 3 (passing the limit was not always enough); inactive = the rest.

Biological target: Endoribonuclease Dicer (Homo sapiens) (UniProt Q9UPY3)
Assay: Dicer cleavage of pre-miR-21 blockers – biochemical, cat-ELCCA, chemiluminescence, primary screen (AID 1347074);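 also: plate controls were vehicle for no effect and no enzyme for full effect; higher signal means more uncleaved substrate so more Dicer inhibition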
Conditions: cat-ELCCA pre-miR-21 Dicer processing, at 25 µM, hits give high values

Endoribonuclease Dicer (Homo sapiens), sequence (Q9UPY3 whole entry, looked up): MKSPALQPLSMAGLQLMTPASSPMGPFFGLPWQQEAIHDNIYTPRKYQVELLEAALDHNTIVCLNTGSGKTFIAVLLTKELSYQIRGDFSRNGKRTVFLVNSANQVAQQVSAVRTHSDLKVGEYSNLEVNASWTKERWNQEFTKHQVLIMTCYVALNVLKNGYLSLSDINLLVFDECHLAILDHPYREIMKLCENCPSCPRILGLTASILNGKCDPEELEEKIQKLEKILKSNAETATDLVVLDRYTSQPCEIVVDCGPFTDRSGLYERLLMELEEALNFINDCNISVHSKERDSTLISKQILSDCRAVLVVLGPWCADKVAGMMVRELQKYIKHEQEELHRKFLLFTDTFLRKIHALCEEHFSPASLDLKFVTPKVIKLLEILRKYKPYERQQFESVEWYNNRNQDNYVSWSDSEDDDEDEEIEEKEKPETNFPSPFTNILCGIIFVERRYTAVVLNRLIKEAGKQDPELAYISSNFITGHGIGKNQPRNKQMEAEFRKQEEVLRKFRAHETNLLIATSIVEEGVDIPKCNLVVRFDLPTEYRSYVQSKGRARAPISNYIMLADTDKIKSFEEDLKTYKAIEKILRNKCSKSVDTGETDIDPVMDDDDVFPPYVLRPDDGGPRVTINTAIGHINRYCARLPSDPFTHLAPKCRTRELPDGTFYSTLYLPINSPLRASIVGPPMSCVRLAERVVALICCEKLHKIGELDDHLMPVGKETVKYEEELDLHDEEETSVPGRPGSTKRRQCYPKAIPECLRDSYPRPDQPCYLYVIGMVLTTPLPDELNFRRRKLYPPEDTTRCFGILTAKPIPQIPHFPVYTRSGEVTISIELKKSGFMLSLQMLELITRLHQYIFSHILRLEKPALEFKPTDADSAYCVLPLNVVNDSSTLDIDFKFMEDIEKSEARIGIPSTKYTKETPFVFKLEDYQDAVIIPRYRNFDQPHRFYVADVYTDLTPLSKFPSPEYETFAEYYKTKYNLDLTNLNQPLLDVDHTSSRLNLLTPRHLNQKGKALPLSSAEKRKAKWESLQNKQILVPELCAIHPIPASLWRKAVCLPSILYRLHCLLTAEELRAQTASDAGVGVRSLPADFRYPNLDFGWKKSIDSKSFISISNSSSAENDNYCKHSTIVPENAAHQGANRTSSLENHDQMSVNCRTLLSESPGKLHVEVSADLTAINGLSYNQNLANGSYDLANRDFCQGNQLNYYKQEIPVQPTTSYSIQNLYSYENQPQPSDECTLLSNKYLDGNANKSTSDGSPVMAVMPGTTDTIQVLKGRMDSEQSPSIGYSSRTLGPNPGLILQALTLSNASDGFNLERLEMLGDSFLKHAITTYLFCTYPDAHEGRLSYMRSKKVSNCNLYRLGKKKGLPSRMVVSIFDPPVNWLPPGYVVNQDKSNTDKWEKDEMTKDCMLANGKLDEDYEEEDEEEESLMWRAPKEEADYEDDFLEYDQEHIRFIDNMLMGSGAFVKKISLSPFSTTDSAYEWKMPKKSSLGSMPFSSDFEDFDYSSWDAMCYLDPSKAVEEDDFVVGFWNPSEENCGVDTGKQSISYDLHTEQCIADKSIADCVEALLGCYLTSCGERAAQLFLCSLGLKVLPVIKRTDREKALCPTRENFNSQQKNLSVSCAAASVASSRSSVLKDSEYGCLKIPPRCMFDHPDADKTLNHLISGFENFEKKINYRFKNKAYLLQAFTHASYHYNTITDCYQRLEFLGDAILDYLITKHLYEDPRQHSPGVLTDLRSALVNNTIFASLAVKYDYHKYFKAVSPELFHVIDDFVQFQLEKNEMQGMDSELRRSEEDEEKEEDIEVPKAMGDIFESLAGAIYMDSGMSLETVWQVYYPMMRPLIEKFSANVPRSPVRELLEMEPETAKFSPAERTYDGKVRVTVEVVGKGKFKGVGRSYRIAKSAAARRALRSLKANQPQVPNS

| Structure (SMILES) | z-score |
| --- | --- |
| Cc1ccc(S(=O)(=O)Nc2ccc(F)cc2NS(=O)(=O)c2ccc(C)cc2)cc1 | 15.1 (active) |
| CCc1ccccc1N1CC23C=CC(O2)C(C(=O)OC(C)C)C3C1=O (stereo not drawn) | -0.64 |
| S=C(N/N=C/c1ccc(Cl)cc1)Nc1cc(Cl)ccc1Cl | -0.45 |
| Cc1cc(C)c(C(=O)NC(=O)Nc2c(Cl)cc(Cl)cc2Cl)c(C)c1 | 0.37 |
| O=S(=O)(c1ccc(Cl)cc1)N1CCN(c2cc(C(F)(F)F)nc3ccccc23)CC1 | -1.11 |
| O=C(Oc1ccc(Cl)cc1Cl)c1ccc(Cl)cc1[N+](=O)[O-] | 4.36 (active) |
| CCOC(=O)C1=C(O)CSC1=Nc1ccc(F)cc1 | 2.03 |
| O=C1/C(=C/c2cc(Br)cs2)Cc2ccccc21 | -0.91 |
| Cc1ccc(S(=O)(=O)Nc2cccc(CCc3ccccn3)c2)cc1 | -0.8 |
| Cc1ccc(-c2cn3cc(C)ccc3n2)cc1 | -0.35 |
| CCOC(=O)/C(C#N)=C/Nc1ccc(OC)c(C(=O)OC)c1OC | -2.66 |
| CCOC(=O)CSC(=NC)NNC(=O)c1c(C)nc2cc(C)ccn12 | -0.21 |
| Cc1onc(-c2ccccc2Cl)c1C(=O)OCC(=O)c1ccccc1 | 4.29 (active) |
| O=C(NCCc1c[nH]c2ccccc12)C(=O)NCC1CCCO1 (stereo not drawn) | -1.03 |
| O=C1OC2(CCCCC2)OC1c1ccccc1 (stereo not drawn) | 3.75 (active) |
| CCCCNC(=O)Nc1onc(-c2c(Cl)cccc2Cl)c1C(=O)OC | 0.02 |
| Cc1cc(C)c2oc(-c3ccc(C)c(NC(=O)C(C)C)c3)nc2c1 | 0.37 |
| N#Cc1ccsc1N1C(=O)c2ccccc2C1=O | 0.31 |
| Cn1nccc1NC(=O)CC(CC(=O)O)c1ccccc1 (stereo not drawn) | -0.73 |
| CC(C)Oc1ccccc1Oc1ccc([N+](=O)[O-])cn1 | 14.5 (active) |
| CN(C(=O)CSc1nc(C2CCCCC2)c(C#N)c(=O)[nH]1)c1ccccc1 | -0.59 |
| CN(C)c1ccc(C(=S)c2ccc(N(C)C)cc2)cc1 | 0.42 |

| Structure (SMILES) | z-score |
| --- | --- |
| COc1cc(C2c3c(oc4ccc(F)cc4c3=O)C(=O)N2Cc2ccccc2)ccc1O (stereo not drawn) | 2.47 |
| CCOc1ccccc1C1C2=C(CCCC2=O)Nc2nnnn21 (stereo not drawn) | 2.2 |
| C=CCn1c(SCc2nc3ccccc3[nH]2)nnc1-c1ccccc1 | 4.03 (active) |
| COc1ccc(C2CC(=O)c3cn4nc(C)nc4nc3C2)cc1OC (stereo not drawn) | -0.07 |
| OCC(O)Cn1c2ccccc2c2ccccc21 (stereo not drawn) | -0.45 |
| COC(=O)c1ccccc1N(C)C(=O)c1cc(OC)c(OC)c(OC)c1 | -0.98 |
| Cc1ccc(N2C(=O)c3oc4ccccc4c(=O)c3C2c2cccnc2)nc1 (stereo not drawn) | 3.52 (active) |
| Cn1nccc1NS(=O)(=O)c1ccc(F)cc1 | -0.57 |
| CCCCC(=O)N(c1ccc2oc(=O)sc2c1)S(=O)(=O)c1ccc(F)cc1 | 3.38 (active) |
| CCc1ccnc(NC(=O)Nc2ccc(OCc3ccccc3)cc2)c1 | 0.13 |
| Oc1ccccc1-c1nc(/C=C/c2ccc(F)cc2)no1 | -0.19 |
| COc1ccc(Nc2ncnc3sc(-c4ccccc4)cc23)c(OC)c1 | 8.39 (active) |
| O=C(O)/C=C/C(=O)Nc1cccc([N+](=O)[O-])c1 | 1.26 |
| COC(=O)C1=C(C)NC2=C(C(=O)CC(c3ccccc3)C2)C1c1ccc(C)cc1 (stereo not drawn) | 0.18 |
| Nc1nc2c(c(=O)[nH]1)C(c1ccccc1F)CC(=O)N2 (stereo not drawn) | -1.01 |
| CSc1ccc(C2C(C(=O)OCC3CCCO3)=C(C)NC3=C2C(=O)CC(C)(C)C3)cc1 (stereo not drawn) | 0.6 |
| COc1ccc2c(c1)CCc1sc(N)nc1-2 | -2.97 |
| COc1cccc(-c2nc(-c3cc4cc(C)ccc4[nH]c3=O)no2)c1 | 0.33 |
| Cc1ccc(-n2c(C)nc3sc4c(c3c2=O)CCC(C)C4)cc1 (stereo not drawn) | -0.76 |
| Cc1cc(OCC(=O)O)cc2c1C(=O)CC(C)(C)O2 | 1.97 |
| C=CCSc1nc(Nc2ccc(Cl)cc2)c2cnc(N3CCOCC3)nc2n1 | 0.68 |
